Sampled rows, rich in hits. Any-hit rate of the full collection: about 2.4%.
D2 PAM-1 = positive allosteric modulators of human D2 dopamine receptor. P14416. DiscoveRx D2 beta-arrestin cells, luminescence, 90 min; 100% = 57 uM dopamine signal. potentiation, % (test concentration not listed). 360,000 tested, 0.23% active; in the data active means potentiation above about 50%; inconclusive means mostly about 30% to 49%
Target sequence (P14416 whole entry, looked up): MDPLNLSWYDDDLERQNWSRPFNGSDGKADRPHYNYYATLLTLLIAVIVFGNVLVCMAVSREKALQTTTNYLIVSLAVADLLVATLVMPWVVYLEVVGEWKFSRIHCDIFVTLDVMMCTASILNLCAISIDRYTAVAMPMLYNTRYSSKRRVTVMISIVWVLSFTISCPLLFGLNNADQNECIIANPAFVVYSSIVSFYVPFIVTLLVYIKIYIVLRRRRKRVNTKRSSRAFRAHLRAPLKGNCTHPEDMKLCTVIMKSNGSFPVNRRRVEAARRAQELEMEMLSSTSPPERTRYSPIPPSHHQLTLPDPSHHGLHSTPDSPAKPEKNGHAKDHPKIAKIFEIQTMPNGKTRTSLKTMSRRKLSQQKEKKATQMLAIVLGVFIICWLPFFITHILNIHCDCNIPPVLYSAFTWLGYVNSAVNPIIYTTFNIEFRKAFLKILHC
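PathHunter D2 cells, attached overnight at 37 deg C, received compound in DMSO plus dopamine at EC20 (50 nM final) for 90 min at 37 deg C. Beta-arrestin recruitment was read as luminescence after 1 h with detection reagent at ambient temperature.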
D2 antagonist = antagonists of human D2 dopamine receptor; P14416; HEK293 TREx D2 cells, calcium flux, dopamine EC80; inhibition, % at 10 µM; 340,000 tested, 2% active; AID 485344; in the data active means inhibition above about 30%; inactive means below that, where a call was filed; further: 0% is about no effect
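Inhibition of EC80 dopamine-driven calcium flux, recorded kinetically, defines activity here; cells are a tetracycline-induced HEK293 T-REx line expressing force-coupled D2.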
D2 ag-1 = human D2 receptor agonism in beta-arrestin assay. activation, % (concentration not given with the values). 360,000 tested, 0.084% active. P14416. DiscoveRx PathHunter D2 beta-arrestin, luminescence, 90 min; 100% = 57 uM dopamine signal; in the data active means activation above about 40%; inconclusive means between about 15% and that limit
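Agonist mode: compounds alone added to overnight-plated D2 PathHunter cells for 90 min at 37 C, with 57 uM final dopamine (EC100) defining full response. Beta-arrestin recruitment detected by chemiluminescent reagent, read after 1 h at ambient temperature.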
D2 ag-2 = agonists of human D2 dopamine receptor | P14416 | 340,000 tested, 0.53% active | activation, % at 2 µM | AID 485358 | HEK293 T-REx D2 cells, calcium flux agonist mode;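 active means activation over 3 SD above normal in the single-dose calcium agonist read, cut at about 30% in these data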; further: 0% is about no effect
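In this primary screen, compounds producing a positive calcium signal within 180 s of addition to tetracycline-induced, force-coupled HEK293 Trex D2 cells are flagged; cells are dye-loaded with a no-wash calcium kit beforehand.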
D2 PAM-2 = positively modulates the human D2 dopamine receptor allosterically | P14416 | HEK293 T-REx D2, calcium flux, EC20 dopamine potentiation | potentiation, % at 10 µM | 340,000 tested, 0.34% active;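 active means potentiation over 3 SD above the plate norm, cut at about 30% in these data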; further: 0% is about no effect
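Calcium flux readout, no-wash dye, 1 read/s. Inducible HEK293 Trex D2 line, overnight 30 C. Compound alone 180 s (agonist flags), then EC20 dopamine, another 180 s to score potentiation.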
Active calls of the source: *; ? = inconclusive; · = no result shown; ! = not active in a repeat.

SMILES	D2 PAM-1	D2 antagonist	D2 ag-1	D2 ag-2	D2 PAM-2
COc1ccc(N2CCN(C(CNC(=O)c3ccco3)c3ccco3)CC2)cc1 (configuration not stated)	-5.9	13.3	-1.3	-0.3	9.9
COc1ccc2c(C(=O)c3ccc(C)cc3)n(Cc3ccc(C(N)=O)cc3)[n+]([O-])c2c1	-9.5	60.4*	1.0	-1.6	21.3
Cc1cc(C)c(NC(=O)Cn2c(=O)nc(-c3ccccc3)c3cc(Cl)ccc32)c(C)c1	·	·	·	0.2	0.1
CCOc1ccc(N(CC)C(=O)Cn2cnc3sc(C)c(S(=O)(=O)N4CCN(c5ncccn5)CC4)c3c2=O)cc1	·	·	·	-0.4	14.8
CN(CC(=O)Nc1ccc(Cl)c(C(F)(F)F)c1)C(=O)c1cccs1	-4.1	14.1	0.0	0.2	1.2
CC1=CC(C)(C(Cl)Cl)C(C)=CC1=O (configuration not stated)	-7.6	16.6	-0.2	0.6	69.6*
O=c1cc(-c2ccc([N+](=O)[O-])cc2)nc2cc(-c3ccc(Cl)cc3)[nH]n12	·	35.5*	·	-1.4	-13.7
COC(=O)NC(=S)Nc1ccc(Oc2ccc(Cl)cc2)c(Cl)c1	-5.9	2.1	-2.5	1.1	-10.4
CCc1cccc(NC(=O)C2CCN(S(=O)(=O)c3ccc4c(c3)CC(C)N4C(C)=O)CC2)c1 (configuration not stated)	-1.5	70.1*	-4.9	0.1	8.8
COc1ccc(CCNc2oc(/C=C/c3ccc(OC)c(OC)c3)nc2C#N)cc1	·	·	·	·	6.9
Cc1ccc(C)c(N2CCN(C(=O)c3ccc(NC(=O)c4nsc5ccccc45)cc3)CC2)c1	·	·	·	0.1	-4.7
CC1Cc2cc(S(=O)(=O)NCc3ccc(N(C)C)cc3)ccc2N1C(=O)C1CCC1 (configuration not stated)	·	·	·	-1.1	6.0
COc1cc(CNc2ccc3[nH]c(=O)[nH]c3c2)cc(Br)c1OCc1ccccc1F	-2.4	-4.5	10.9	0.7	43.6*!
Cc1ccc(C)c(-c2nc3cc(N)ccc3o2)c1	-17.2	-7.2	-6.0	0.7	32.8*
O=C(OCc1ccccc1)C1=[N+]([O-])OC(C(=O)OCc2ccccc2)C1c1c[nH]c2ccccc12 (configuration not stated)	62.8*	-11.4	5.8	-0.7	1.7
Cc1c(Cl)cccc1-n1ncc(C(=O)N2CCC(C)CC2)c1C1CCN(C(=O)OC(C)(C)C)CC1	·	·	·	-0.1	-1.8
CC1CCN(Cc2c(C(=O)N/N=C/c3cc(Br)ccc3O)nnn2-c2nonc2N)CC1	-2.9	7.6	-4.5	2.2	6.3
O=C1CN(C(=O)COc2ccc(F)cc2Cl)c2ccccc2N1	6.5	14.8	-0.1	-0.2	1.5
Cn1nnnc1SCC(=O)Nc1ccc(Br)cc1Cl	5.7	6.6	-2.2	-0.3	43.7*
CC(Oc1ccccc1)C(=O)NC1CCN(Cc2ccccc2)CC1 (configuration not stated)	-19.5	42.2*	-2.5	0.1	-28.2
O=C(OCn1nnc2ccccc2c1=O)C1CCN(S(=O)(=O)c2cccs2)CC1	-2.5	-11.1	-3.6	-1.0	73.9*
O=C(NCCN1CCC(Cc2ccccc2)CC1)C1CCCN(S(=O)(=O)c2cnc[nH]2)C1 (configuration not stated)	-5.4	-23.0	-3.5	14.3	-11.8
CC(C)n1c(O)c(N=NC(=O)CNC(=O)c2cccnc2)c2ccccc21	-33.8	40.9*	-5.0	-0.1	2.7
COc1cc2c(cc1OC)C(COc1ccc3c(C)cc(=O)oc3c1)N(C(=O)c1ccc(C)cc1)CC2 (configuration not stated)	·	·	·	-0.5	27.7
Cc1ccc(C(=O)OC2CCOC2=O)cc1NC(=O)c1ccco1 (configuration not stated)	2.2	35.4*	-0.5	1.3	-9.6
SMILES	D2 PAM-1	D2 antagonist	D2 ag-1	D2 ag-2	D2 PAM-2
O=C(NCc1ccccc1)c1nc(-c2cccs2)no1	-0.6	36.3*	-8.4	-2.0	-1.0
CCOC(=O)c1cnn(Cc2cccc(Cl)c2)c1C	-11.3	55.8*	-2.4	-2.2	2.9
Cc1c(CC(=O)NC(C)C)c(=O)oc2cc3c(cc12)CCC(C)(C)O3	-9.3	3.4	6.0	-0.6	8.5
Cn1c(SCC(=O)Nc2ccc3c(c2)OCCO3)nnc1-c1ccccn1	2.8	-12.5	0.1	-0.2	6.0
NC(=O)c1cc[n+](Cc2ccc([N+](=O)[O-])cc2)cc1	0.4	39.2*	0.8	1.5	11.2
COCc1nnc(NC(=O)c2ccc(S(=O)(=O)N3CCCCCC3)cc2)o1	-2.2	7.1	0.1	0.5	31.9*
COc1ccc(-c2cc3ccccc3n2CC(O)CN2CCC(C)CC2)cc1 (configuration not stated)	-12.5	81.3*	-8.0	0.1	-25.5
COc1ccc(OC)c(NC(=O)CCc2c(C)nn(-c3ccc(N4CCCC4)nn3)c2C)c1	·	·	·	0.8	5.2
Cc1cc(C)c(S(=O)(=O)Nn2cnnc2)c(C)c1	-3.6	31.9*	-1.3	0.6	9.2
Cc1cc(C)n(-c2nc(C)nc(NCc3ccccc3)n2)n1	-42.9	6.6	-4.3	2.8	0.9
FC(F)(F)c1cccc(CN2CCN(c3ncccn3)CC2)c1	?	·	48.0*	·	·
COc1cc(NC(=O)c2ccccc2-n2cnnn2)cc(OC)c1	-1.6	-6.8	-2.3	0.1	-7.3
CC(C)N1CCc2c(sc(NC(=O)CCS(=O)(=O)c3ccccc3)c2C#N)C1	-3.2	33.7*	-3.7	0.2	8.9
CC(C)c1ccc(NC(=O)CN2C(=O)CSc3ccc(S(=O)(=O)N4CCCC4)cc32)cc1	·	·	·	-0.5	-3.4
CCOc1ccccc1CNS(=O)(=O)c1ccc2c(c1)CCCN2C(C)=O	·	·	·	0.5	-8.1
O=C(NC1CC(=O)N(c2cccc(F)c2)C1)c1ccc(S(=O)(=O)N2CCCC2)cc1 (configuration not stated)	·	·	·	0.8	1.8
Cc1cccc(NC(=S)NC2CC3CCCC(C2)N3Cc2cccs2)c1 (configuration not stated)	-30.2	76.8*	1.1	0.9	-21.8
CCc1cc2c(cc3c(=O)n(CC(=O)NCc4cc(Br)ccc4OC)ncn32)s1	·	·	·	-0.7	6.1
Cc1cccc(N(CC(=O)N2CCCC2)S(=O)(=O)c2ccccc2)c1	2.0	·	-0.8	·	·
COc1cccc2cc(C(C)OC(=O)Nc3ccc(C)cc3)oc12 (configuration not stated)	-20.9	32.2*	2.8	0.7	-7.8
CCC(C)Sc1nc2c(c(=O)[nH]c(=O)n2C)n1CC(O)COc1ccccc1C (configuration not stated)	-1.9	30.1*	-2.0	0.3	-5.8
COc1ccc(CC(=O)Nc2sc3c(c2C(N)=O)CCCC3)cc1OC	4.8	3.1	5.8	0.1	1.9
CCOC(=O)c1cnc2ccccc2c1Nc1cccc(OC)c1	·	·	·	0.2	-0.4
O=C(c1cc2cc3ccc(Cl)cc3nc2o1)N1CCN(c2cccc(Cl)c2)CC1	·	·	·	0.8	2.5

Screening data deposited in PubChem BioAssay by National Center for Advancing Translational Sciences (NCATS).
